TRHR agonist = activates the human TRH receptor | P34981 | TRHR cells, calcium flux fluo-8, FDSS agonist mode | activation, % at 2 µM | actives 0.18% (n = 360,000) | AID 493084; also: 0% is about no effect
Target sequence (P34981 whole entry, looked up): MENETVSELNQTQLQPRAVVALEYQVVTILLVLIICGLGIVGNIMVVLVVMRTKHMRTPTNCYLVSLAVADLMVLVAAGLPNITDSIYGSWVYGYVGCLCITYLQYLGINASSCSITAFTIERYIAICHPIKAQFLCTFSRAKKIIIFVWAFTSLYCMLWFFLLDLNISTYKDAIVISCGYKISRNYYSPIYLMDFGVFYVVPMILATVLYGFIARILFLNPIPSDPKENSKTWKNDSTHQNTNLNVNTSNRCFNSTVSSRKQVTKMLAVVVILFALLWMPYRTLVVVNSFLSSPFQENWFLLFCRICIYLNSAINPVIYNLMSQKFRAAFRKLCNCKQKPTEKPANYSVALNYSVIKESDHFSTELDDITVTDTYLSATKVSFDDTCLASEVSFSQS
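TRHR-expressing cells, plated overnight in medium with 10% serum, were loaded with fluo-8 calcium dye at room temperature. After a 10 s baseline, library compound was pin-added and calcium release was recorded kinetically (ex 480/em 530) as agonist response.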
D1 potentiator = potentiators of human D1 dopamine receptor; actives 0.036% (n = 360,000); potentiation, % at 10 µM; HEK293 TREx D1 cells, calcium flux, dopamine EC20 potentiation; P21728; in the data active = potentiation above about 30%; also: 0% is about no effect
D1 antagonist = blocks dopamine activation of the human D1 receptor; P21728; HEK293 TREx D1 cells, calcium flux, dopamine EC80; stronger effect = lower value; activity change, negative = inhibition, % at 10 µM; actives 3.2% (n = 360,000); AID 504652; in the data active = activity change below about -30%; also: % is scaled to controls: 0 for no effect and ±100 for the full control effect
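Inducible Hek293 Trex D1 cells (tetracycline, overnight, 30 C). Calcium dye 30–90 min RT. Antagonist mode: EC80 dopamine added after 180 s compound read.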
D1 agonist = human D1 receptor agonism | P21728 | HEK293 T-REx D1 cells, calcium flux, agonist mode | activation, % at 2 µM | actives 1% (n = 360,000) | AID 504660; also: 0% is about no effect
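Tetracycline-induced HEK293 TREx D1 cells, force-coupled to calcium signalling, were dye-loaded with a no-wash calcium kit. Compound was pin-added after a 10 s baseline. Fluorescence was read kinetically at 1 cycle/s for 180 s, with calcium rises flagged as agonism.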
USP1-UAF1 inh = USP1/UAF1 (human) deubiquitinase inhibition | AID 743255 | Potency, µM (series often up to 57.1 µM), inactives show at the highest dose activity change, negative = inhibition, most hits filed as inhibitors | recombinant USP1/UAF1, Ub-Rhodamine cleavage fluorescence | actives 0.23% (n = 390,000); active = well fitted inhibition curve with a large enough effect; inconclusive = small, poorly fitted or top-dose-only effect; inactive = no such curve, though single readings can be large or run the other way; also: potency is read from the fitted curve at half-maximal effect; % is scaled to controls: 0 for no effect and ±100 for the full control effect; nearly all actives have a fitted effect of over 60% in size
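1 nM enzyme complex + cpd, 15 min RT; start with Ub-Rho 150nM final; kinetic fluorescence ex 480/em 540, 6 reads q60 s. Buffer 50mM HEPES pH 7.8, 0.5mM EDTA, 0.1 mg/ml BSA, 1mM TCEP, 0.01% Tween-20.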
TRHR PAM = TRH receptor (human) allosteric enhancement; TRHR cells, fluo-8 calcium fluorescence, EC20 TRH enhancement; P34981; enhancement, % at 2 µM; actives 0.66% (n = 360,000); in the data active = enhancement above about 30%; also: 0% is about no effect
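TRHR-expressing cells loaded with fluo-8 calcium dye were read kinetically (ex 480/em 530) during compound addition, then stimulated with an EC20 of TRH (10 nM final). Enhancement of the Gq-mediated intracellular calcium response was scored.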
* marks the source's active call; other numbers are inactive results; ? = inconclusive; nt = not tested or not shown; ! = a repeat was not active. Only some compounds are listed: those with a hit (about 4.4% of all), similar ones and a draw of the others. Rule as the data show it, unless noted: active = activation above about 30%; inactive = the rest.

SMILES	TRHR agonist	D1 potentiator	D1 antagonist	D1 agonist	USP1-UAF1 inh	TRHR PAM
Cc1ccc(NC(=O)C(=S)NCc2ccco2)cc1	0	-8	5	5	-13%	-7
CCOC(=O)C1=C(O)/C(=C\c2ccc(OC)c(OC)c2)N=C1C	1	-7	6	0	-3%	-6
CC(C)N(CCC(=O)c1ccc2ccccc2c1)Cc1ccccc1	14	-7	-32*	1	-13%	-19
COc1ccccc1CCNC(=O)Cc1c(C)c2cc3c(C(C)(C)C)coc3c(C)c2oc1=O	-1	-2	10	3	-3%	-1
Cc1ccc(NC(=O)CSc2n[nH]c(N)n2)cc1S(=O)(=O)N1CCOCC1	1	0	-64*	0	-8%	8
Cc1ccc(NC(=O)CN(C)C(=O)c2cccc(-n3cccc3)c2)cc1	0	-8	-40*	0	-7%	0
CN(C)C(=O)/C(=C\c1ccc(-c2cccc([N+](=O)[O-])c2)o1)NC(=O)c1ccccc1	0	-7	13	0	-24%	-5
Cc1noc(C)c1COC(=O)c1cnc(Cl)c(Cl)c1	-1	-4	-42*	7	-14%	-10
COc1ccccc1Nc1nn2c(=O)c3ccc(C(=O)N4CCCCC4)cc3nc2s1	-1	-4	-43*!	1	-15%	-6
COc1cccc(-c2csc(N3CCN(C(=S)Nc4ccccc4C)CC3)n2)c1	0	-3	-33*	1	-19%	1
CCOC(=O)c1c(C)oc2nc(C)nc(N3CCN(c4ccc(C(C)=O)cc4)CC3)c12	-1	-2	6	5	-21%	11
COc1ccc(Cl)cc1NC(=O)c1cc(=O)c2cc(C)cc(C)c2o1	0	1	-8	1	-13%	0
Cc1cccc(-c2nnc(SCC#N)n2C)c1	0	9	-1	1	-19%	-6
COc1ccc(NC(=O)CCc2c(C)nn(-c3ccc(N4CCOCC4)nn3)c2C)cc1Cl	0	-1	1	0	-9%	5
NC(=O)c1ccc(N=Cc2ccc([N+](=O)[O-])s2)cc1	1	-3	22	3	10µM*	1
COc1ccc(-c2cn3cccnc3n2)cc1NC(=O)Nc1ccc(Cl)cc1	-1	-5	-1	0	5%	-2
Cc1cc(C)c(O)c(CN(C)Cc2cc(Cl)cc(Cl)c2O)c1	nt	nt	nt	nt	-5%	nt
Cc1ccc(C)c(CSC2=NC(C)(C)Nc3ccccc32)c1	0	-10	-83*	0	-14%	6
Cc1ccc(CN2CCC(C(=O)Nc3cccc(-c4cccc(F)c4)c3)CC2)o1	0	-1	2	2	-22%	-7
CC(=O)c1c(C)[nH]c(C(=O)Nc2ccc(F)cc2F)c1C	-1	-4	-15	2	-10%	36*
CC(C)n1cc(CN2CCC(C(=O)Nc3cccc(-c4cccc(Cl)c4)c3)CC2)cn1	2	-4	-21	41*	-28%	4
CCOc1ccc(C(=O)/C=C/c2ccc(SC)cc2)cc1	-1	0	-30*	18	-14%	-2
N#Cc1c(NC(=O)CSc2nc3ccccc3s2)sc2c1CCCC2	-2	-4	7	6	-3%	-3
CCOc1ccc(NC(=O)Cn2c(=O)n(-c3ccccc3)c(=O)c3ccc(C(=O)NCc4ccc5c(c4)OCO5)cc32)cc1	2	0	-21	3	-10%	-4
CCOc1ccccc1NC(=O)Cn1cnc2c1c(=O)n(C)c(=O)n2C	0	4	5	-1	-7%	4
SMILES	TRHR agonist	D1 potentiator	D1 antagonist	D1 agonist	USP1-UAF1 inh	TRHR PAM
COc1ccc(NC(=O)Nc2ccc3c(c2)N(C)C(=O)CS3)cc1OC	0	-2	-18	5	-22%	6
CCCCCCC(=O)N/N=C(\C)Cc1ccccc1	0	-5	-3	7	-18%	4
O=C(O)c1[nH]c2ccccc2c1C(c1cc(Cl)cc([N+](=O)[O-])c1O)c1c(C(=O)O)[nH]c2ccccc12	0	-2	2	0	32µM*	1
COc1ccc(CNC(=O)Cc2c(C)c3cc4c(C)coc4cc3oc2=O)cc1	0	-1	-4	3	-6%	-1
COc1ccc(N2CCN(C(=O)CSc3nc(-c4ccc(C(C)C)cc4)no3)CC2)cc1	0	0	-5	2	10%	24
N#CC1=C(N)N(c2ccccc2)C(c2cccc([N+](=O)[O-])c2)C1(C#N)C#N (configuration not stated)	0	-10	-30*	-1	-24%	1
CCOc1ccc(C(C)NC(=O)Nc2ccc(F)cc2F)cc1 (configuration not stated)	1	-1	-77*	12	-27%	-2
O=C(NCCc1ccc(F)cc1)Nc1ccc([N+](=O)[O-])cc1	5	-17	-49*	13	-23%	-3
Cc1ccc(-n2ncc3c(N4CCN(C)CC4)ncnc32)cc1	1	-1	-30*	3	-1%	-4
CCOc1ccc(NC(=O)c2cc(=O)c3ccc(C)c(C)c3o2)cc1	-1	0	-28	-2	?	-1
CC(=O)c1ccc(OCC(O)CN2CCN(c3ccccn3)CC2)cc1 (configuration not stated)	0	-6	-60*	2	-17%	2
COc1ccc(CNC(=O)c2ccccc2SC)cc1	0	-2	13	6	-18%	-7
COc1ccc(NC(=O)c2c(NC(=O)COc3ccc(Cl)cc3)sc3c2CCCCC3)cc1	0	-1	14	-1	-25%	5
CCN(CC)c1ccc2c(c1)oc(=O)c1c(Cl)cc(=O)oc12	75*	-5	-38*	142*	250%	-10
COc1ccccc1NCc1cccn1-c1nnc(N2CCOCC2)s1	1	8	2	1	?	-11
Cc1ccc(S(=O)(=O)N2CCOCC2)cc1NC(=O)CSc1nnnn1C	4	2	-35*	3	-19%	0
COc1cc(NC(=O)C(OC(=O)CNC(=O)c2ccccc2)c2ccccc2)c(OC)cc1Cl (configuration not stated)	0	-1	3	1	nt	-1
Cc1ccc(N2CCN(C(=O)c3noc4c3COc3ccc(C)cc3-4)CC2)c(C)c1	-1	0	-7	-1	-11%	-25

Screening results (PubChem)
